Screening results: PubChem, National Center for Advancing Translational Sciences (NCATS)
A selection: hits, their analogues and other compounds. The true share with any hit is near 0.49%.
Vif-A3G inh: inhibitors of Vif-APOBEC3G interaction; 410,000 compounds, 0.076% hits; HeLa A3G-eYFP + Vif (tagged APOBEC3G with the HIV-1 protein that degrades it), YFP fluorescence, overnight; Potency, µM (series often up to 46.1 µM), usual class: inhibitors; note: nearly all actives have a fitted effect of over 60% in size
Target sequence (Q9HC16 whole entry, looked up): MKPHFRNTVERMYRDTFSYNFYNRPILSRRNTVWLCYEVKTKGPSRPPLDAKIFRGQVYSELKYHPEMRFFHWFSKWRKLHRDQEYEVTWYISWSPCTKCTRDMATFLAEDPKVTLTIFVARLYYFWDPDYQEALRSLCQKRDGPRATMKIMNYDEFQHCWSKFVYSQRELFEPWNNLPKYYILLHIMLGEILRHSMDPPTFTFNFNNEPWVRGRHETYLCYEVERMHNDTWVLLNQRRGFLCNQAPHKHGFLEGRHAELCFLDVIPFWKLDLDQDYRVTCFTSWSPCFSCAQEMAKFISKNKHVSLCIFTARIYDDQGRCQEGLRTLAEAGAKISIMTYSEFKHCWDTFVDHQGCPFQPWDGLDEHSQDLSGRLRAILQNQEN
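Read-out is eYFP fluorescence (Ex 488/Em 500-530) from Vif-expressing HeLa A3G-eYFP cells; more signal means A3G escaped Vif-mediated degradation. Cells plated overnight, compound pinned in, incubated overnight at 37 deg C.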
Pin1 inh: blocks the human prolyl isomerase Pin1; Potency, µM (highest dose often 115 µM), hits mostly inhibitors; Q13526; Pin1 FP peptide displacement, HiFluor488, 10 min; 390,000 compounds, 0.009% hits; active = well fitted inhibition curve with a large enough effect in the polarisation, with a control signal flat, not every such curve was filed as active; inconclusive = small, poorly fitted or top-dose-only effect, or effect the other way, or a change in a side signal; inactive = no such curve, though single readings can be large or run the other way; the % refers to the polarisation
Target sequence (Q13526 whole entry, looked up): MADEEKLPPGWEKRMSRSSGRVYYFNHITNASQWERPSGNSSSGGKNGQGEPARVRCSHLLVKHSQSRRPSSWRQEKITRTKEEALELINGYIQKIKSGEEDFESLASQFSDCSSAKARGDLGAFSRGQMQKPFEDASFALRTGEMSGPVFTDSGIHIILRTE
Tb PGK inh: inhibitors of T. brucei phosphoglycerate kinase; PGK/GAPDH coupled, Kinase-Glo luminescence, 60 min; Potency, µM (highest dose often 57.5 µM), hits mostly inhibitors; 380,000 compounds, 0.043% hits; note: nearly all actives have a fitted effect of over 60% in size
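Luminescent ATP detection (Kinase-Glo Plus) follows a 60-minute room-temperature incubation, with wells lacking PGK as controls. Buffer: 100 mM TEA (pH 7.6), 5 mM MgCl2, 0.01% Tween-20. Coupling enzyme GAPDH (100 nM final) supplies unstable 1,3-BPG in-well.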
IDH1 R132H inh: blocks human mutant IDH1 R132H enzyme. O75874. IDH1-R132H enzyme, NADPH consumption, diaphorase/resazurin fluorescence. Potency, µM (doses to about 76.6 µM), actives largely listed as inhibitors. 390,000 compounds, 0.093% hits. AID 602179; note: nearly all actives have a fitted effect of over 65% in size
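IDH1-R132H (0.5 ug/mL dispensed) in pH 7.5 Tris buffer was preincubated 30 min with compound, then given a substrate mix of 0.016 mM NADPH and 2 mM alpha-KG for 80 min at room temperature; remaining NADPH was read by diaphorase/resazurin fluorescence.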
LDHA block: inhibitors of human lactate dehydrogenase A. P00338. activity change, % (values are at about 110 or 230 µM). 480,000 compounds, 0.15% hits. purified LDHA, NADH/diaphorase-resazurin fluorescence; stronger effect = lower value; in the data active = activity change below about -30%; inconclusive = mostly about -25% to -30%
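Resorufin fluorescence (ex540/em590), read at 0 and 20 min after diaphorase/resazurin addition, reports the NADH left after a 5 min room-temperature reaction of 2 nM human LDH5 with 0.06 mM NADH and 0.2 mM pyruvate.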
Vif-APOBEC3F blk: inhibitors of Vif-A3F interaction; HeLa A3F-eYFP + Vif (tagged APOBEC3F with the HIV-1 protein that degrades it), YFP fluorescence increase; Potency, µM (titrated, usually from 46.1 µM); 390,000 compounds, 0.2% hits; note: nearly all actives have a fitted effect of over 65% in size
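Fluorescence increase (Ex 488/Em 500-530) after overnight compound treatment at 37 deg C flags inhibition of Vif-driven A3F-eYFP loss in stable HeLa A3F-eYFP/Vif cells seeded overnight beforehand.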
Resorufin autofl: interferes with resorufin fluorescence in IDH1 counter-screen; 750 tested, under 10 active; shares compounds with IDH1 R132H inh; inhibition of signal, % at 51.2 µM; Resorufin detection reagent fluorescence interference, cell-free
WT IDH1 inh: wild-type IDH1 (human) inhibition counterscreen. WT IDH1 enzyme, NADPH diaphorase/resazurin fluorescence. 750 compounds, 9% hits. AID 623995. shares compounds with IDH1 R132H inh. Potency, µM (highest dose often 115 µM), actives largely listed as inhibitors; note: nearly all actives have a fitted effect of over 55% in size
IDH1 R132H conf: confirmation of human mutant IDH1 inhibitors | shares compounds with IDH1 R132H inh | 750 compounds, 83% hits | IDH1 R132H enzyme, NADPH diaphorase/resazurin fluorescence | AID 624002 | Potency, µM (titrated, usually from 76.6 µM), hits mostly inhibitors; note: nearly all actives have a fitted effect of over 50% in size
Large screens that a line does not name were inactive (follow-up assays come after a bar, where shown). Unless noted, calls come from the whole dose curve; as a rule, active = well fitted curve in the direction sought with a large enough effect; inconclusive = small, poorly fitted or top-dose-only effect, or another doubt; inactive = no such curve, though single readings can be large; an effect the other way counts as inactive or inconclusive.

Cn1cccc1/C=C1\C(=O)NC(=O)N(CCC2=CCCCC2)C1=O	Pin1 inh inconclusive
COc1ccc2c3c1OC1C(O)C=CC4C(C2)[N+](C)(C)CCC341 (configuration not stated)	LDHA block -72 (no result: Tb PGK inh)
CCCCc1ccc2[nH]c(C)c(CCN)c2c1	none (no result: Vif-A3G inh, Pin1 inh, Tb PGK inh, IDH1 R132H inh, Vif-APOBEC3F blk)
Cc1ccc(/C=C2\C(=O)NC(=S)N(c3ccccc3F)C2=O)s1	Vif-A3G inh inconclusive, LDHA block -33
CN1CC[C@]23c4c5ccc(O)c4OC2[C@H](O)C=CC3[C@H]1C5 (some centres not stated)	none
CC(=O)Nc1ccc(C(=O)OCC(=O)Nc2ccc(Cl)cc2C(=O)c2ccccc2)cc1	IDH1 R132H inh inconclusive
Cn1cc(C(=O)OCC(=O)NC2CC2)c2ccccc21	none (no result: Vif-A3G inh, Pin1 inh, Tb PGK inh, IDH1 R132H inh, Vif-APOBEC3F blk)
CCN1/C(=C\C=C\C2=[N+](CC)c3ccccc3C2(C)C)C(C)(C)c2ccccc21	Pin1 inh inconclusive, Tb PGK inh inconclusive, IDH1 R132H inh 35µM
CCOC(=O)c1c(-n2c(C)cc(C=C3C(=O)NC(=S)NC3=O)c2C)sc2c1CCCC2	Vif-A3G inh inconclusive, Pin1 inh inconclusive, IDH1 R132H inh 14µM | Resorufin autofl inactive | WT IDH1 inh 40µM | IDH1 R132H conf 7.1µM
C/C(=N/NC(N)=S)c1ccc(Cl)cc1	none (no result: Vif-A3G inh, Pin1 inh, Tb PGK inh, IDH1 R132H inh, Vif-APOBEC3F blk)
N#CC(C#N)=NNc1ccc(-n2ccc(C(F)(F)F)n2)cc1	IDH1 R132H inh 33µM | Resorufin autofl inactive | WT IDH1 inh 79µM | IDH1 R132H conf 25µM
O=C(O)c1cccc2c1NC(C(=O)O)C1CC(Sc3ccccc3[N+](=O)[O-])C(Cl)C21 (configuration not stated)	Tb PGK inh 11µM (no result: Pin1 inh)
Cn1cccc1/C=C1\C(=O)NC(=O)N(Cc2ccccc2Cl)C1=O	Vif-APOBEC3F blk 11µM
CCOC(=O)c1c(/N=C/c2c(O)n(-c3cccc(C)c3)c(=O)[nH]c2=O)sc2c1CCCC2	IDH1 R132H inh inconclusive | Resorufin autofl inactive | WT IDH1 inh inactive | IDH1 R132H conf 11µM
Nc1c(Br)cc2c3c(cccc13)-c1ccccc1-2	Vif-A3G inh inconclusive, Pin1 inh inconclusive, Vif-APOBEC3F blk 11µM
COc1ccc([N+](=O)[O-])cc1	none (no result: Vif-A3G inh, Pin1 inh, Tb PGK inh, IDH1 R132H inh, Vif-APOBEC3F blk)
CCOC(=O)c1c(-n2c(C)cc(/C=C3/C(=O)NC(=O)N(CC)C3=O)c2C)sc2c1CCCC2	IDH1 R132H inh inconclusive
O=C(COC(=O)c1ccc(O)cc1)Nc1ccc(Cl)cc1C(=O)c1ccccc1	IDH1 R132H inh 58µM | Resorufin autofl inactive | WT IDH1 inh inactive | IDH1 R132H conf 35µM
Cc1nnc(C(C)N2CCN(C(=O)Cc3ccccc3C)CC2)o1 (configuration not stated)	none (no result: Vif-A3G inh, Pin1 inh, Tb PGK inh, IDH1 R132H inh, Vif-APOBEC3F blk)
CCn1c(NN=O)nc2ccccc21	Vif-APOBEC3F blk 11µM
O=C1NC(=O)N(c2ccccc2)C(=O)/C1=C\c1ccccc1[N+](=O)[O-]	LDHA block -35
CCCC[N+]12CCC(CC1)C(=C(c1ccccc1)c1ccccc1)C2	LDHA block -106
CCC[N+]12CCC(CC1)C(=C(c1ccccc1)c1ccccc1)C2	none
Cc1ccc(-n2nc3c(=O)n(CC(=O)NCC(C)c4ccccc4)nc(C)c3c2C)cc1 (configuration not stated)	IDH1 R132H inh inconclusive | Resorufin autofl inactive | WT IDH1 inh inactive | IDH1 R132H conf inactive
C/C=C/C1(NCCc2ccccc2)CCCCC1	none (no result: Vif-A3G inh, Pin1 inh, Tb PGK inh, IDH1 R132H inh, Vif-APOBEC3F blk)
Cc1ccc(/C=C2\C(=O)NC(=S)N(c3ccc(F)cc3)C2=O)s1	Vif-A3G inh inconclusive, Pin1 inh inconclusive
NCCc1ccc(OC(F)(F)F)cc1	none (no result: Vif-A3G inh, Pin1 inh, Tb PGK inh, IDH1 R132H inh, Vif-APOBEC3F blk)
CC(=O)c1ccc2c(c1)C1C(Cl)C(Sc3ccccc3[N+](=O)[O-])CC1C(C(=O)O)N2 (configuration not stated)	Pin1 inh inconclusive, Tb PGK inh inconclusive, IDH1 R132H inh inconclusive
